High-throughput results deposited in PubChem by Fisher Drug Discovery Resource Center.
hcGAS inh – blocks human cGAS activity; Q8N884; inhibition, % at 12.5 µM; 0.081% of 290,000 active; recombinant h-cGAS, ATP depletion, Kinase-Glo luminescence
mcGAS inh – mouse cGAS inhibition by luminescence. recombinant cGAS, Kinase-Glo ATP depletion luminescence. 0.15% of 160,000 active. Q8C6L5. inhibition, % at 12.5 µM
Target sequence (Q8C6L5 whole entry, looked up): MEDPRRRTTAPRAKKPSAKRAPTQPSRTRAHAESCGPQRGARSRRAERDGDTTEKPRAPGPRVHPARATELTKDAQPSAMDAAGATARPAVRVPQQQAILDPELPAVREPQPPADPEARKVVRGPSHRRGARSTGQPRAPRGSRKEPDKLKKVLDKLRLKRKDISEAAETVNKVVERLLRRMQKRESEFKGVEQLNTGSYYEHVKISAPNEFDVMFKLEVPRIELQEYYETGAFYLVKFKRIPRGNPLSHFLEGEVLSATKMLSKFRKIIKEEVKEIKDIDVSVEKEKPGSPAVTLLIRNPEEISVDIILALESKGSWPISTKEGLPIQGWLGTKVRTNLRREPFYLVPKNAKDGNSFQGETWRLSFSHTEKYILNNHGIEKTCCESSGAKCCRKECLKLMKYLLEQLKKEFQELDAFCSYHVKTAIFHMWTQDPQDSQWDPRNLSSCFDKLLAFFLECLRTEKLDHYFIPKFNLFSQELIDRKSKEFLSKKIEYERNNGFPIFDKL
NPYLR7 ag – activates Aedes aegypti NPYLR7 receptor; HEK293T NPYLR7/Galpha15, GCaMP6s calcium fluorescence; activation, % at 10 µM; 0.15% of 270,000 active; in the data active = activation above about 40%
A number is an active result; n = inactive; x = no result given; ! = not confirmed by another sample. Compounds with a hit are over-represented: about 0.3% of the library has one in this group of screens. Cut-off read from the data, not from the text of the source, unless noted: active = inhibition above about 40%; inactive = the rest.

SMILES	hcGAS inh	mcGAS inh	NPYLR7 ag
CCCc1[nH]n(-c2ccc(Cl)cc2)c(=O)c1/C=C1\NC(=O)N(Cc2cccc(C)c2)C1=O	n	n	n
O=C(O)C(Cc1ccccc1)N1C(=O)/C(=C/c2ccc([N+](=O)[O-])cc2)SC1=S (stereo unspecified)	n	53.8	n
O=C(O)C1Nc2cc(Cl)cc(Cl)c2C2C=CCC12 (stereo unspecified)	n	62	n
N#CC1C(=N)SC(=N)C(C#N)C1c1cccc(F)c1 (stereo unspecified)	54	45	97
CC1CCCCC1OCCNC(=O)C1(c2ccc(F)cc2)CCC1 (stereo unspecified)	n	x	54.7
CC1=C(C(=O)N2CCC(C(=O)Nc3ccc(Oc4ccccc4)nc3)CC2)OCCO1	n	x	n
O=C1C(=Cc2ccccc2O)NC(=S)N1Cc1ccco1	n	n	80
N#CC1C(=N)SC(=N)C(C#N)C1c1cccc(Cl)c1Cl (stereo unspecified)	n	n	n
CC(C)c1cc(N2CCc3onc(-c4cccc(F)c4)c3C2)ncn1	n	n	n
CCCn1ccnc1CN(C)Cc1nc(-c2cccnc2)no1	n	n	n
CNC(=O)NC(=O)CCN1CC(c2ccccc2Cl)c2c([nH]c3ccccc23)C1C (stereo unspecified)	n	x	41
COc1ccc(C(=O)N(Cc2ccccc2)C2CCC(NC(=O)C3CCN(C(=O)c4ccc(Cl)cc4)CC3)CC2)cc1 (stereo unspecified)	n	n	n
CCS(=O)(=O)Nc1ccc(C2=NN(S(C)(=O)=O)C(c3ccco3)C2)cc1 (stereo unspecified)	n	n	n
O=C(O)C1Nc2c(O)cccc2C2C=CCC12 (stereo unspecified)	n	n	n
CC(C)(C)N1CC(c2nc3ccccc3n2Cc2ccccc2Cl)CC1=O (stereo unspecified)	n	n	n
COc1ccc(Oc2cc(C(C)C)nc(SCc3ccccc3C)n2)cc1	n	n	n
COc1ccc(-n2ccnc2-c2ccc(C#CC(C)(C)O)cc2)cn1	n	x	56.7
CCCCNS(=O)(=O)c1ccc2c(c1)[nH]c(=S)n2CCCC	n	x	n
O=c1c(O)c(-c2ccccc2)oc2cccc(O)c12	n	x	n
Cc1cc(C)nc(SCc2cc(=O)c(OC(=O)Cc3cccc4ccccc34)co2)n1	n	68	n
CCOC(=O)c1cc(O)c(C(=O)OCC)s1	n	n	62!
CCc1nc(SCc2ncc(C(C)(C)C)o2)n[nH]1	n	x	n
O=c1cc(Cc2ccccc2)nc2c(-c3ccccc3)c(C(F)(F)F)[nH]n12	68.1	x	n
C=CCN1C(=O)C(=Cc2ccncc2)SC1=S	n	x	n
CSc1ccccc1NC(=O)c1cccc2cccnc12	n	x	n
SMILES	hcGAS inh	mcGAS inh	NPYLR7 ag
Brc1c(Br)c(Br)c2n[nH]nc2c1Br	40.9	84.3	n
Cc1nc(C(C)NC(=O)CCC2CCCC2)n[nH]1 (stereo unspecified)	n	x	n
O=C(NC1CCSC1)c1cc(CN2CCC(Cc3ccccc3)CC2)on1 (stereo unspecified)	n	x	n
Nc1nc(N)nc(SCC(=O)c2ccc[nH]2)n1	n	n	n
COCC1CN(C2CCC2)CC12CCN(C(=O)C1(c3ccccc3)CC1)CC2 (stereo unspecified)	n	n	x
COc1ccccc1Oc1nc2ccccn2c(=O)c1/C=C(\C#N)c1nc2ccccc2s1	n	n	65
COc1ccc(CNC23CC4CC(CC(C4)C2)C3)c(OC)c1C	n	x	n
COc1ccc(C(=O)N2CCC3(CC2)CN(C2CCC2)CC3CO)cn1 (stereo unspecified)	48	n	x
CC(=O)c1ccc2c(c1)[C@@H]1C=CC[C@@H]1[C@H](c1cc3c(cc1Br)OCO3)N2	n	n	n
Cc1ccc(C(=O)Nc2ccc3c(c2)C(=O)c2ccccc2C3=O)cc1	n	x	n
O=c1c(-c2ccccc2)coc2cc(O)cc(O)c12	70.4	x	n
N#Cc1ccc(S(=O)(=O)Oc2cccc(F)c2)cc1	n	x	n
OC[C@H]1O[C@@H](n2cnc3c(NC4CCCC4)ncnc32)C(O)[C@H]1O (stereo partly specified)	n	n	n
Brc1c(Br)c(Br)c2[nH]cnc2c1Br	n	n	n
CCOc1ccc2nc3cc(N)ccc3c(N)c2c1	98.8	x	72.0
Fc1ccc(OCc2nc(-c3cccs3)no2)c(F)c1	n	x	n
COc1ccc(Cl)cc1NC(=O)/C(C#N)=C/c1coc2ccc(C)cc2c1=O	n	x	49.6
CCc1cn[nH]c1C1CCCN(C(=O)c2csc(Cc3ccccc3)n2)C1 (stereo unspecified)	54.8	n	n
Cc1cc(-c2ccco2)nc2cc3c(cc12)OCO3	n	x	n
CC(C)(C)/[N+]([O-])=C/c1ccc(S(=O)(=O)O)cc1S(=O)(=O)O	n	x	n
COc1ccc(S(=O)(=O)Oc2cccc(CN(C(=O)Nc3ccccc3OC)C3CC3)c2)cc1	n	42	n
C=CCN1C(=O)/C(=C\c2ccc(N(C)C)cc2)SC1=S	n	n	n
CCCc1nn2c(N)c(C=C3C=CC(=O)C=C3)c(=O)nc2s1	n	x	n
Cc1ccc(N2C(=O)/C(=C/c3ccc([N+](=O)[O-])cc3)C=C2c2ccccc2)c(Br)c1	n	n	n
CN1CCC(=C2c3ccccc3C=Cc3ccccc32)CC1	n	n	n
SMILES	hcGAS inh	mcGAS inh	NPYLR7 ag
COc1cc(C=C2C(=O)N(C)C(=O)N(C)C2=O)cc([N+](=O)[O-])c1O	n	45.7	n
O=C(Cn1nc(-c2ccco2)c2sc(N3CCCC3)nc2c1=O)Nc1ccc2c(c1)OCO2	n	n	n
COCCN(Cc1ccc(C(C)(C)C)cc1)Cc1cccn1Cc1cccc(C)c1	n	n	n
CC(c1ccon1)N(C)C(=O)c1cccc(OC2CCN(C(=O)C3CC3)CC2)c1 (stereo unspecified)	n	x	n
COc1ccc(-c2n[nH]c(=S)n2N=Cc2ccc(OC)c(Br)c2)cc1	n	n	n
O=C1c2ccccc2C(=O)C1c1ccnc2ccccc12	n	n	102.6
Cc1cc(C(=O)N(C)C2Cc3ccccc3C2)c(NC(=O)C(C)(C)C)s1	n	x	n
O=C1SC(Nc2ccc(Br)cc2)C(=O)N1CCN1C(=O)c2ccccc2C1=O (stereo unspecified)	n	n	n
CC(=O)Oc1c(/C=C(\C#N)C(N)=O)[nH]c2ccccc12	n	x	50.8
COc1cccc(NC(=O)N2CCN(CC(OCc3ccc(C)cc3)c3cccc(OC)c3)CC2)c1 (stereo unspecified)	n	n	x
COCCCN(Cc1ccc(C(C)(C)C)cc1)Cc1cccn1Cc1cccc(C)c1	n	n	41.4
COc1cccc(CNC(=O)C(=O)NCC(c2ccco2)N2CCc3ccccc32)c1 (stereo unspecified)	n	x	n
O=C(Nc1ccc(N2CCCC2)c(C(=O)NCc2ccccc2)c1)Nc1ccccc1Br	n	n	n
CCN1/C(=C\C=C2/SC(=NCc3ccccc3)N(C)C2=O)Sc2ccccc21	n	n	n
Cc1cc(-n2c(C)cc(C(=O)Cn3cc(S(=O)(=O)N4CCCC4)ccc3=O)c2C)no1	n	x	n
Cc1cccc(NC(=O)c2n[nH]c([N+](=O)[O-])c2Br)c1C	n	n	n
Cc1ccc(F)cc1CC(=O)NC1C=CS(=O)(=O)C1 (stereo unspecified)	n	n	n
CCOc1ccc2nc(Nc3nc(C)c(C)c(C)n3)nc(C)c2c1	n	n	n
COc1cc(OC)c(OC)cc1/C=C1/SC(=S)N(CC(=O)O)C1=O	n	n	58.7
O=C(CC(c1cccc(F)c1)c1cn(Cc2ccccc2)c2ccc([N+](=O)[O-])cc12)N1CCN(c2ccccc2F)CC1 (stereo unspecified)	n	n	x
CCn1cc(C(=O)O)c(=O)c2cnc(N3CCNCC3)nc21	n	n	70.5!
CCCc1nn2c(N)c(C=C3C=C(Cl)C(=O)C(Cl)=C3)c(=O)nc2s1	n	52.5	51.3
CC(C)(C)c1csc(NC(=O)CN2C[C@H](O)[C@@H](N3CCOCC3)C2)n1	n	n	x
